From PubChem
LASV entry inh: Lassa virus entry inhibition; Lassa virus pseudotype entry inhibition, cell reporter; Potency, µM (titrated, usually from 37.9 µM), inactives show top-dose activity change, negative = inhibition, most hits filed as inhibitors; 1.2% of 300,000 active; calls by dose curve; tested in HEK293 cells; also: potency is read from the fitted curve at half-maximal effect; % is scaled to controls: 0 for no effect and ±100 for the full control effect; nearly all actives have a fitted effect of over 50% in size
Shiga inhibitor: Shiga toxin inhibition. Vero cells, Shiga toxin protein synthesis inhibition reporter. AID 2315. 9.2% of 290,000 active. inhibition, % at 38.7 µM; in the data active = inhibition mostly above about 28%, no sharp cut-off; inactive = mostly below about 43%; also: 0% is about no effect
MARV entry inh: inhibitors of Marburg virus binding or cell entry. Marburg virus pseudotyped entry inhibition, cell reporter. Potency, µM (doses to about 37.8 µM), without a hit: top-dose activity change, negative = inhibition, hits mostly inhibitors. 1.8% of 300,000 active; calls by dose curve; tested in HEK293 cells; also: potency is read from the fitted curve at half-maximal effect; % is scaled to controls: 0 for no effect and ±100 for the full control effect
CHX counter: affects cycloheximide protein synthesis inhibition readout, counter-screen. 12% of 300,000 active. max response, %. cell reporter, cycloheximide protein synthesis inhibition counterscreen; in the data active = max response mostly above about 13%, no sharp cut-off; inactive = mostly below about 14%; also: read at 38.3 µM for the half of the compounds with a filed dose; 0% is about no effect
Pf growth 48h: P. falciparum growth inhibition at 48 hours (one generation). P. falciparum luciferase growth in erythrocytes, 48 h. Potency, µM (series often up to 28.7 µM), without a hit: at the top dose activity change, negative = inhibition, most hits filed as inhibitors. 5.9% of 310,000 active. AID 504832; also: potency is read from the fitted curve at half-maximal effect; % is scaled to controls: 0 for no effect and ±100 for the full control effect
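Luciferase-expressing P. falciparum in infected erythrocytes (2% hematocrit, 0.1% parasitemia final) in RPMI 1640/0.5% Albumax were exposed to compound for 48 hours at 37 C, 5% CO2; growth read as luminescence.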
Pf growth 96h: inhibits malaria parasite growth, 96 h | P. falciparum luciferase reporter growth, 96 h | 6.9% of 320,000 active | Potency, µM (series often up to 28.7 µM), for inactives: top-dose activity change, negative = inhibition, usual class: inhibitors | AID 504834; also: potency is read from the fitted curve at half-maximal effect; % is scaled to controls: 0 for no effect and ±100 for the full control effect
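Cell-based qHTS: luciferase-tagged P. falciparum in erythrocytes (2% hematocrit, 0.05% parasitemia final) incubated with compounds for 96 hours, 37 C, 5% CO2; luciferase detection reagent then added and luminescence measured.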
* hit, by the source's call; ? = inconclusive; / = no result shown; + = active, no number; [ ] = remark or other dose. Only some compounds are listed: those with a hit (about 19% of all), similar ones and a draw of the others. Unless noted, calls follow the shape of the dose curve; as a rule, active = well fitted inhibition curve with a large enough effect; inconclusive = small, poorly fitted or top-dose-only effect, or another doubt; inactive = no such curve, though single readings can be large or run the other way.

SMILES | LASV entry inh | Shiga inhibitor | MARV entry inh | CHX counter | Pf growth 48h | Pf growth 96h
Cc1ccc(Cn2cccc2C2=NC(C)(C)CO2)cc1 | 29%[46.1 µM] | / | -21%[46.1 µM] | / | / | /
O=C(Nc1sc2c(c1C(=O)Nc1ccccc1)CCC2)c1ccc(Br)cc1 | 15%[46.1 µM] | / | / | / | / | /
Cc1ccc(/C=C/C(=O)NC2CCCCCCC2)o1 | 1% | 74* | 7% | 41* | 69% | 4%
O=C(N/N=C/c1ccc([N+](=O)[O-])s1)c1ccccc1Br | ? | -29 | ? | -1 | ? | 1.7µM*
Cc1ccc(/C(O)=C/c2nc3ccccc3oc2=O)cc1 | -16% | 68* | ? | 32* | -21% | -16%
CC1(C)CC(=O)C(C=NCC(O)c2ccccc2)=C(O)C1 (centres undefined) | -1% | -8 | ? | 5 | 5% | 7.4µM*
CN1C[C@H](C(=O)N[C@]2(C)O[C@@]3(O)[C@@H]4CCCN4C(=O)[C@H](Cc4ccccc4)N3C2=O)C=C2c3cccc4[nH]cc(c34)C[C@H]21 | / | / | / | / | 0.3µM* | 0.3µM*
CN(C)CCCNc1nc(-c2ccc(Cl)cc2)nc2ccccc12 | / | -2 | / | 1 | 10µM* | 63%
O=C(COC(=O)c1c2c(nc3ccccc13)CCCC2)c1cccs1 | -14% | 46 | 7% | 23* | ? | ?
Cc1cccc(N2C(=O)CC(Sc3nc(C)c4c(n3)CCCC4)C2=O)c1 (centres undefined) | 15% | 12 | -12% | -3 | 15% | ?
Fc1ccc(-c2ccnn2-c2ccccc2)cc1 | / | 22 | / | 14 | 11% | 34%
CC(=O)Nc1cccc(OCC(O)Cn2cnc3ccccc32)c1 (centres undefined) | 12% | 18 | -5% | 5 | -5% | 44%
COc1ccc(O)c(CN2CCCC(C(=O)c3ccccc3SC)C2)c1 (centres undefined) | -6% | -3 | ? | 16 | 5.2µM* | 16%
O=C(CN1CCN(S(=O)(=O)c2ccc(Br)cc2)CC1)Nc1ccc(F)cc1F | ? | 17 | ? | 13* | -7% | -21%
CCN(CC)S(=O)(=O)c1cccc(C(=O)N/N=C/c2cccc(O)c2O)c1 | 13µM* | 77* | ? | 53* | ? | ?
COc1cc(C#Cc2c(-c3cncn3C)n(C)c3ccc(-c4ccc(OC)nc4)cc23)cc(OC)c1 | / | / | / | / | ? | 0.093µM*
O=C(c1ccco1)N1CCN(C(c2coc3ccc(Cl)cc3c2=O)c2nnnn2C2CCCC2)CC1 (centres undefined) | -19% | / | 1% | / | / | /
COC(=O)Cc1c(C)c2ccc(OC3CCCCC3=O)c(C)c2oc1=O (centres undefined) | -23% | 40 | -33% | 16 | 32% | 19%
COc1ccc(C2/C=C\CN(C(=O)c3ccc(C)cc3)[C@H](Cc3ccccc3)C(=O)N2Cc2ccc(F)cc2)cc1 (some centres undefined) | / | 1 | / | -2 | 4.1µM* | 4.1µM*
CC1CCCN(CCCNC(=O)C2CC(=O)N(c3ccc(F)c(Cl)c3)C2)C1 (centres undefined) | 6% | -7 | 4% | -5 | 15µM* | 8%
CCCN(CCC)c1nc(-c2ccccc2F)nc2ccccc12 | 5%[46.1 µM] | / | / | / | / | /
Cc1cc(C)n(C(=O)CCN2C(=O)c3ccccc3C2=O)n1 | -3% | -11 | -3% | 12 | 15% | -1%
Cc1ccc2[nH]cc(S(=O)(=O)c3ccc(F)cc3)c(=O)c2c1 | 20% | 11 | 2%[46.1 µM] | 0 | 27% | -21%
Cc1ccc(NC(=O)N(C)c2ccccc2)cc1 | 11%[46.1 µM] | 48* | ? | 17* | 5%[0.00184 µM] | ?
CCOC(=O)c1nnn(-c2nonc2N)c1-c1ccc(OCC)cc1 | -11% | -3 | ? | -1 | 13µM* | ?
SMILES | LASV entry inh | Shiga inhibitor | MARV entry inh | CHX counter | Pf growth 48h | Pf growth 96h
CC(SCc1ccccc1)C(=O)NC1CCCC1 (centres undefined) | ? | -4 | 12% | 1 | 3% | -23%
CCC1=Nc2cc(C(=O)N3CCC4(CC3)OCCO4)ccc2Sc2ccc(C)cc21 | / | -2 | / | 4 | 10µM* | -26%
CC[C@]12c3[nH]c4ccc(OC)cc4c3CCN1C(=O)C(CC(=O)NC/C=C(\C)CCC=C(C)C)C[C@@H]2C(=O)N1CCN(C(=O)c2ccco2)CC1 (some centres undefined) | / | / | -9% | / | / | /
Cc1ccccc1NC(=O)Cc1nc(CCl)cs1 | -1% | -3 | -3% | 1 | ? | ?
COc1cccc(N/C=C/C(=O)c2ccc(C)cc2)c1 | / | 63* | / | 21* | 0% | 145%
O=C(/C=C/c1ccc2ccccc2c1)c1ccoc1 | 11% | 53* | 5% | 34* | 70% | 58%
COc1cc(CCCN2C(N)=NC[C@@H]2c2ccccc2)cc(OC)c1OC | / | -5 | / | -3 | 12µM* | ?
C#CCn1c(S(=O)(=O)Cc2ccccc2Cl)nc(-c2ccccc2)c1-c1ccccc1 | / | -5 | -7% | 6 | 8.3µM* | ?
CC(C)(C)C(=O)Cn1ncc(N2CCOCC2)c(Cl)c1=O | / | 32* | / | 17* | / | 39%
Cc1ccc(F)cc1-c1ccc(C(=O)N=C(N)N)o1 | / | 60* | / | 32* | / | /
CCOC(=O)c1c(C)c(C(=O)NCc2ccc(Cl)cc2)c(C)n1CC | / | / | -13%[46.1 µM] | / | / | /
CSC(=NC#N)N1CCN(C(=NC#N)SC)CC1 | -28%[46.1 µM] | 31 | ? | 5 | 9.3µM* | 2%
O=C(CN1CCN(C(c2ccccc2)c2ccccc2)CC1)N1N=CCC1c1ccccc1 (centres undefined) | ? | -15 | 8.9µM* | 1 | ? | 12µM*
CC1CCN(c2nc3ccc(C(=O)N4CCN(Cc5ccc6c(c5)OCO6)CC4)cc3s2)CC1 | / | + | 3% | 136* | / | 4.1µM*
CC(O)CCc1ccc(O)cc1 (centres undefined) | 0% | -7 | 0% | -1 | 3% | 4%
CCSc1nc(-c2ccc(Cl)cc2)nc2c1Cc1c(CO)cnc(C)c1O2 | 0%[46.1 µM] | / | / | / | / | /
COc1ccc(/C=C2\Oc3cc(OCC(N)=O)ccc3C2=O)cc1OC | / | 2 | / | -2 | 6% | 16%
COC(=O)C1=C(C)N(CCc2c[nH]c3ccccc23)C(=O)/C1=C\N(C)C | 1% | 15 | -5% | 1 | -2% | -25%
O=[N+]([O-])c1ccc(-c2nnc(-c3ccccc3)c(NCCCO)n2)cc1 | 8% | 23 | ? | -3 | ? | 5.2µM*
CC(C)(C)c1cc(C(F)(F)F)n2ncc(-c3ccccc3)c2n1 | 17% | 9 | 20%[46.1 µM] | 9 | 36%[5.75 µM] | ?
CN(CC(=O)N1CCc2ccccc21)S(=O)(=O)c1ccc(Cl)cc1 | ? | -2 | 4% | -3 | 3% | 25%
O=C(O)c1ccc(-c2nc(-c3cccc(C(F)(F)F)c3)cs2)cc1 | / | 79 | / | 7 | 30% | 55%
CCCN1CCN(CCCNC(=O)Cn2nc(C)n3c(cc4c(OC)cccc43)c2=O)CC1 | / | / | -1%[46.1 µM] | / | / | /
CCN1CCN(C(=O)c2ccc3c(c2)N(Cc2ccccc2)C(=O)c2ccccc2S3(=O)=O)CC1 | 6%[46.1 µM] | -10 | -2%[46.1 µM] | -2 | 6.6µM* | 23%
CC(=O)Nc1cc2c(cc1Cl)Cc1cc(Cl)ccc1-2 | -2%[46.1 µM] | / | 21%[46.1 µM] | / | / | /
